MITF primary = blocks human microphthalmia-associated transcription factor; inhibition, % at 2.6 µM; AlphaScreen MITF homodimerization, bead proximity signal; 650,000 tested, 0.91% active; AID 1259374; in the data active = inhibition above about 50%;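 note: 0% = vehicle wells with protein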
FBW7 activator = human FBW7 E3 ligase activation, primary screen; Q969H0; 650,000 tested, 0.13% active; normalized activity (activation), % at 26.1 µM; AlphaScreen FBW7–phospho-cyclin E peptide binding, activator screen; in the data active = normalized activity above about 1.9%;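 note: purified mutant Fbw7 with reduced substrate affinity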
GPR151 ag = activates the human receptor GPR151; Q8TDV0; PathHunter beta-arrestin GPR151 cells, luminescence; activation, % at 11.2 µM; 650,000 tested, 1% active; AID 1508602; in the data active = activation above about 4.9%;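 note: 0% = median of compound wells and 100% = cells with positive control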
Target sequence (Q8TDV0 whole entry, looked up): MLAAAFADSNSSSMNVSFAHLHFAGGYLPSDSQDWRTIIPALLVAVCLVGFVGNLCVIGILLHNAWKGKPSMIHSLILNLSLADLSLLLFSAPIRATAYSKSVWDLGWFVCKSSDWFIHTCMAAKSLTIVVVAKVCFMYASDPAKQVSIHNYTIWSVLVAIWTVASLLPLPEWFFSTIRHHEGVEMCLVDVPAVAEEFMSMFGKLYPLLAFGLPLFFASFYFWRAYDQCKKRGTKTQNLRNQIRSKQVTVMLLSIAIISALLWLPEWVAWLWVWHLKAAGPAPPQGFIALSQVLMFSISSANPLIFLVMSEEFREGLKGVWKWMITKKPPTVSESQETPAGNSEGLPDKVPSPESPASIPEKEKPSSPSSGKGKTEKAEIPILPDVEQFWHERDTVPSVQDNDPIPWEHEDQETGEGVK
TEAD-YAP block = TEAD-YAP interaction inhibition; inhibition, % at 9.12 µM; 640,000 tested, 1.4% active; HEK-TIYL cells, TEAD-Gal4/YAP UAS-luciferase luminescence; in the data active = inhibition above about 32%;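 note: 0% = median of test compound wells and 100% = reference inhibitor wells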
The depositor's hits bear a star. Sampled rows, rich in hits. Any-hit rate of the full collection: about 3.5%.

SMILES | MITF primary | FBW7 activator | GPR151 ag | TEAD-YAP block
Cc1ccccc1OCC(=O)NNC(=O)Nc1ccc(Cl)cc1 | -3.9 | 0.6 | 0.2 | 59.3*
COC(=O)C1=C(C)N(c2ccccc2)C(=O)/C1=C\c1ccc(C(=O)OC)cc1 | 6.8 | 0.1 | -1.0 | 6.1
C=CCn1c(=O)/c(=C2/Sc3ccccc3N2CC)s/c1=C1/C(=O)NN=C1C | 5.9 | -0.2 | 2.2 | -3.1
COC(=O)c1ccccc1NC(=O)N1CCCC1 | -16.4 | -0.1 | -0.7 | -14.0
Cc1ccc(Nc2nc(N)c3ccccc3n2)cc1C | 18.6 | 0.1 | -5.7 | 54.9*
COc1ccc(C2C(C#N)=C(NC(=O)c3ccccc3OC)Oc3c2ccc2ccccc32)cc1OC (stereo not given) | 9.0 | -0.1 | 3.4 | 5.6
CCOC(=O)C1=C(C)NC(=O)NC1c1ccc(-c2ccccc2)cc1 (stereo not given) | -1.1 | -0.1 | 4.9 | 40.4*
COCCCNC(=O)c1cnc2scc(-c3ccccc3Cl)n2c1=O | 8.8 | -0.1 | 0.6 | 6.9
CCC1COC(C)(CCC(C)C)N1C(=O)c1cc2c(=O)n3cccc(C)c3nc2s1 (stereo not given) | -8.9 | 0.6 | -1.2 | -2.6
O=C(NCc1cccnc1)/C(=C\c1cccc(Oc2ccccc2)c1)S(=O)(=O)c1ccccc1 | 10.2 | 0.2 | -2.6 | 81.6*
CC(C)c1ccc(OCC(=O)Nc2ncn[nH]2)c(Br)c1 | 8.8 | 0.2 | -3.7 | 63.2*
COc1ccc(-n2ncc3c(N(C)C4CCCCC4)ncnc32)cc1 | -3.0 | 0.1 | 2.3 | 92.9*
Cc1ccccc1N1CCN(Cc2cccnc2)CC1 | 28.2 | 0.0 | 2.8 | 15.2
O=[N+]([O-])c1cc2c(cc1C(O)c1nnc(-c3ccccc3)o1)OCO2 (stereo not given) | 16.3 | 0.0 | 0.0 | 81.3*
COc1ccc(CC(=O)N2CCC3(CC2)OCc2cccc(OC)c2O3)cc1OC | 8.0 | -0.2 | 1.2 | 65.0*
COc1cc(C2C(C(=O)OC3CCCC3)=C(C)NC3=C2C(=O)CCC3)c([N+](=O)[O-])cc1OC (stereo not given) | 2.0 | 0.1 | 0.3 | 19.7
c1ccc(CN2CCN(C3CCN(Cc4cccnc4)CC3)CC2)cc1 | 38.2 | -0.1 | 2.7 | 0.3
c1ccc(Nc2nc(-c3ccc(N4CCOCC4)nc3)nc3c2ncn3-c2ccccc2)cc1 | 5.1 | -0.1 | -0.4 | -1.3
CCOC(=O)c1[nH]c2c(c1C)C(=O)CC(c1cccs1)C2 (stereo not given) | 2.3 | -0.2 | 0.4 | 52.4*
CC(C)COCc1ccc(O)c2ncccc12 | 58.6* | -2.2 | 0.0 | 22.3
COc1ccc(/C=N/NC(=O)C(=O)Nc2ccc(C)cc2)cc1 | -8.7 | 0.0 | -0.5 | 9.4
CCC(C)C(=O)N1CCCC(c2nc(-c3cccc(OC)c3)no2)C1 (stereo not given) | -4.3 | -0.1 | -1.5 | 61.4*
CCOC(=O)C1=C(C)N=c2s/c(=C/c3ccc(N(C)C)cc3)c(=O)n2C1c1ccc(F)cc1 (stereo not given) | 3.3 | 0.1 | 0.9 | 2.7
Cc1nn(CC(C)C)c(=S)[nH]c1=O | 0.2 | -0.1 | -0.2 | 0.1
CCC(C)(C)NC(=O)CN(Cc1cccc(OC)c1)C(=O)c1snc(C(N)=O)c1N | 3.4 | 1.2 | 1.1 | -2.1
SMILES | MITF primary | FBW7 activator | GPR151 ag | TEAD-YAP block
CCOc1ccc(-c2cc(C(=O)N/N=C/c3ccc(O)c(OCC)c3)[nH]n2)cc1 | 9.6 | -0.1 | 4.0 | 43.0*
O=C(c1cccnc1)N1CCN(S(=O)(=O)c2ccc(F)cc2)CC1 | 6.6 | 0.2 | 0.3 | 2.1
Cc1ccccc1N1C(=O)NC(=O)/C(=C\c2ccc(O)c(O)c2)C1=O | 44.9 | -0.2 | -0.1 | -4.5
CNC1=C(N(Cc2ccc(Cl)c(Cl)c2)C(C)=O)C(=O)c2ccccc2C1=O | 10.0 | -0.2 | -1.6 | 83.4*
O=NN(CCc1ccncc1)c1ccc(OCc2ccccc2)cc1 | 1.3 | -0.1 | 0.4 | 37.7*
CCOc1ccc(CC(=O)NCCc2csc(-c3ccccc3)n2)cc1 | 3.4 | 0.1 | 1.5 | 1.6
CC(CC(=O)C1C(C)C=CCC1(C)C)NNC(=O)c1ccncc1 (stereo not given) | 14.3 | 0.0 | 0.4 | 10.8
CC(C(=O)Nc1ccccn1)N1Cc2ccccc2C1=O (stereo not given) | -4.7 | 0.0 | -0.4 | 48.2*
COc1ccc(Br)cc1CN(CCCN(C)C)CCCN(C)C | 47.8 | 0.1 | 1.1 | -5.8
COc1cc2c(c(OC)c1OC)-c1ccc(OC)c(=O)cc1[C@@H](NC(C)=O)CC2 | 15.9 | 0.2 | -1.5 | 57.5*
Cc1cccc(Nc2nc(NCc3ccco3)c3ccccc3n2)c1 | -0.7 | -0.1 | -0.1 | 60.0*
O=C(Nc1ccc2nc3n(c(=O)c2c1)CCCCC3)c1cc([N+](=O)[O-])ccc1F | 0.0 | -0.1 | 0.9 | 28.9
Cc1ccc2c(c1)cc(CN(Cc1ccc3c(c1)OCO3)C(=O)C1CCC1)c1nnnn12 | 2.2 | 0.0 | 0.0 | -3.8
CC1=C(C(=O)Nc2ccc(Br)cc2)C(c2ccc(O)cc2)NC(=O)N1 (stereo not given) | 24.2 | 2.8* | -1.6 | -5.2
CCOc1ccc(-c2cc(C(=O)N/N=C/c3ccc(F)cc3)[nH]n2)cc1 | -5.7 | -0.1 | -0.7 | 40.8*
Cc1cc2c(cc1C)CN(c1cccc(C(=O)NN)c1)C2 | -6.7 | -0.1 | 2.5 | 38.4*
CC(=O)N(Cc1ccccc1)C1=C(N2CCCCC2)C(=O)c2ccccc2C1=O | 13.7 | 0.2 | -0.9 | -8.4
O=C(CCl)N(C1CC1)C1CCS(=O)(=O)C1 (stereo not given) | -10.2 | 0.0 | 0.6 | 54.2*
COc1ccc(-c2cnc3ccc(NC4CCOCC4)nn23)cn1 | 11.2 | 0.4 | -0.1 | 9.3
CC(C)n1c(/C=N/Nc2nc3ccccc3[nH]2)nc2ccccc21 | 10.6 | -0.2 | 0.1 | 36.8*
CCc1ccc(C2=NC(C)(CC)NC(c3cc(Cl)ccc3O)C2)cc1 (stereo not given) | 0.6 | 0.0 | 1.4 | 2.3
O=C(NCCCCCc1nc2ccccc2[nH]1)c1ccccc1Cl | -1.4 | -0.1 | 1.4 | -5.8
Cc1nc(NCCO)c2c3c(sc2n1)CCC3 | 3.7 | -0.3 | 0.2 | 10.2
CCN(CC)Cc1cc(Cl)c2cccnc2c1O | 55.4* | -1.2 | 0.5 | 73.6*
COc1ccc(-c2nc3ncnc(Nc4cc(OC)c(OC)c(OC)c4)c3[nH]2)cn1 | 19.2 | 0.6 | -1.1 | 45.6*
SMILES | MITF primary | FBW7 activator | GPR151 ag | TEAD-YAP block
CC1CC(C)CN(Cc2nc3c(c(=O)n(C)c(=O)n3C)n2CCCO)C1 (stereo not given) | 9.3 | 0.1 | -0.3 | -2.3
Cc1ccc(NC(=O)CN(C)S(=O)(=O)c2ccc(Br)cc2)cc1C | -12.5 | 0.1 | 1.3 | -1.7
CN(C)c1ccc(/C=N/Nc2cccc3cccnc23)cc1 | 4.7 | 0.4 | -4.6 | 37.4*
O=C(COc1cccc(Cl)c1)Nc1ccccc1[N+](=O)[O-] | -3.7 | 0.0 | 1.6 | 32.2*
CCCCN1C(=O)c2cccc3c(NC(=O)c4ccc(C#N)cc4)ccc1c23 | 12.9 | 0.2 | -1.8 | 48.3*
O=C(CSc1cc(N2CCCC2)ncn1)c1ccccc1 | 18.0 | 0.3 | -8.7 | 75.9*
Cc1ccnc(SCCn2c(N3CCc4ccccc4C3)nc3c2c(=O)n(C)c(=O)n3C)n1 | 3.9 | 0.0 | -0.4 | -16.3
CCOC(=O)C1=C(C)NC2=C(C(=O)CC(c3cccs3)C2)C1c1ccsc1 (stereo not given) | 7.7 | 0.2 | -0.3 | 55.0*
COc1ccccc1-c1nc2sc3c(c2c(=O)o1)CCCC3 | -3.2 | 0.2 | 2.7 | 67.6*
